HCV inhibitor = qHTS Assay for Inhibitors of Hepatitis C Virus (HCV) | Huh7.5.1 HCVcc-Cre infection, luciferase reporter, 44 h | Potency, µM (top dose mostly 41.8 µM), inactives show top-dose activity change, negative = inhibition, hits mostly inhibitors | 340,000 tested, 3.4% active | AID 651820, 2012; note: % is set by controls: 0 for no effect and ±100 for the full control effect
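Whole-lifecycle infectious HCVcc-Cre system; cells 1,000/well, compound then virus (~0.5 moi) added 4 h after plating, 44 h culture. Luciferase read 15 sec following 15 min substrate incubation, room temp.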
SARS PLP yeast = qHTS of Yeast-based Assay for SARS-CoV PLP | 330,000 tested, 0.19% active | S. cerevisiae expressing SARS-CoV PLpro, growth rescue | Potency, µM (top dose mostly 32.9 µM), inactives show top-dose activity, positive = growth rescue, actives largely listed as activators | AID 485353, 2010; calls by dose curve; note: 0% is about no effect; nearly all actives have a fitted effect of over 55% in size
Pf growth 48h = Primary qHTS for delayed death inhibitors of the malarial parasite plastid, 48 hour incubation. P. falciparum luciferase growth in erythrocytes, 48 h. Potency, µM (highest dose often 28.7 µM), inactives show at the highest dose activity change, negative = inhibition, most hits filed as inhibitors. 310,000 tested, 5.9% active. AID 504832, 2011; note: % is set by controls: 0 for no effect and ±100 for the full control effect
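Compounds are pin-transferred into medium, infected erythrocytes (2% hematocrit, 0.1% parasitemia final) are added, and plates sit one parasite generation at 37 C in 5% CO2. Detection reagent is then added and luminescence measured.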
NS1 inh = qHTS Assay for Inhibitors of Influenza NS1 Protein Function; 270,000 tested, 0.4% active; Potency, µM (highest dose often 46.1 µM), inactives show at the highest dose activity, positive = more growth; calls by dose curve; note: actives are rising curves; nearly all actives have a fitted effect of over 50% in size
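Compounds were scored for reversing the slow growth caused by influenza A NS1 in S. cerevisiae, measured by optical density at 600 nm. Assay medium contained 2% galactose at pH 6.0; NS1-free yeast of the same strain were the positive control.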
AMA1-RON2 inh = qHTS for Inhibitors of AMA1-RON; Towards Development of Antimalarial Drug Lead: Primary Screen; Plasmodium falciparum AMA1 (3D7) - RON2 peptide interaction; AlphaScreen AMA1-biotinylated RON2 peptide binding; Potency, µM (highest dose often 58.2 µM), for inactives: at the top dose activity change, negative = inhibition, actives largely listed as inhibitors; 360,000 tested, 0.2% active; AID 720542, 2013;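 note: 0% = vehicle wells and -100% = peptide control; nearly all actives have a fitted effect of over 45% in size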
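AMA1 (3D7) with his tag at 25 nM final met compounds first, then biotinylated RON2 peptide at 25 nM; detection used donor plus acceptor beads, 10 µg/mL apiece, read by AlphaScreen after 30 min at room temperature.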
Pf growth 96h = Primary qHTS for delayed death inhibitors of the malarial parasite plastid, 96 hour incubation; P. falciparum luciferase reporter growth, 96 h; Potency, µM (titrated, usually from 28.7 µM), for the others: top-dose activity change, negative = inhibition, actives largely listed as inhibitors; 320,000 tested, 6.9% active; AID 504834, 2011; note: % is set by controls: 0 for no effect and ±100 for the full control effect
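Compounds incubated with erythrocytes infected by luciferase-expressing P. falciparum (2% hematocrit, 0.05% parasitemia final) for 96 hours, 37 C in 5% CO2. Growth inhibition scored as decreased luciferase luminescence.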
An asterisk follows results filed as active; ? = inconclusive; . = no result shown; [ ] = another dose, or the depositor's remark. The list is not random: actives were taken first. Their share in the collection is about 12%. Unless noted, calls come from the whole dose curve; as a rule, active = well fitted curve in the direction sought with a large enough effect; inconclusive = small, poorly fitted or top-dose-only effect, or another doubt; inactive = no such curve, though single readings can be large; an effect the other way counts as inactive or inconclusive. Potency is the fitted concentration of half-maximal effect.

SMILES	HCV inhibitor	SARS PLP yeast	Pf growth 48h	NS1 inh	AMA1-RON2 inh	Pf growth 96h
O=C(Nc1ccc(Oc2cccc(C(F)(F)F)c2)nc1)c1cccs1	?	-4%	1.7µM*	-10%	5%	?
Cc1ccc(C(=O)Nc2sc3c(c2C(=O)NCc2ccco2)CCCC3)cc1	?	11%	.	3%	-14%	?
O=C1CCN(S(=O)(=O)c2ccccc2)CCN1CCOCc1ccccc1	0%	4%	-6%	8%	15%	9.3µM*
COc1cc(Cl)c(C)cc1NC(=O)c1cc(S(=O)(=O)N(C)C)ccc1N1CCCC1	?	-17%	4.7µM*	17%	-10%[11.6 µM]	2.3µM*
Cc1ccn(C(=O)c2ccc(NC(=O)CC(C)C)cc2)n1	17%	0%	14%	-7%	-24%	-11%
CCOC(=O)[C@@H](C)N(Cc1ccc(OC)cc1)S(=O)(=O)N(Cc1ccccc1)[C@H](C(=O)OC)C(C)C	?	-5%	10µM*	.	2%	?
COc1cc(/C=C/C(=O)c2cccc([N+](=O)[O-])c2)cc(OC)c1OC	11µM*	4%	-3%	-5%	-7%[2.32 µM]	100%
COCCN=C1Sc2nc3ccc(C)cc3cc2CN1Cc1cccs1	-24%	-2%	0%	-2%	37%	?
O=C(COC(=O)C1CCN(c2ccc(C(F)(F)F)cn2)CC1)NCc1ccccc1	28%	1%	20%	.	-1%	-12%
Cc1c(N2C(=O)CSC2c2ccco2)c(=O)n(-c2ccccc2)n1C (configuration not stated)	12%	-1%	21%	0%	-9%	26%
C=CCN1C(=O)C2(NNc3ccccc3O2)c2ccccc21 (configuration not stated)	3%	-13%	.	-48%	-16%	12µM*
Cc1ccc(C)c(S(=O)(=O)c2c[nH]c(=S)[nH]c2=O)c1	10%	5%	-2%	10%	69%	69%
CCCSc1nc(NCc2ccco2)c2c3c(sc2n1)COC(C)(C)C3	-16%	-27%	?	19%	-8%	?
Cc1cc(C)nc(NS(=O)(=O)c2ccc(NC(=O)Cc3ccccc3)cc2)n1	2%	-3%	-2%	.	-7%	13µM*
Cc1nn(C)c(C)c1NC(=O)CN1CCC(O)(c2ccc3c(c2)OCO3)CC1	-2%	7%	11%	1%	13%	10µM*
COc1ccc(N2CCN(CCCNC(=O)C(=O)c3c[nH]c4ccccc34)CC2)cc1	?	0%	3.7µM*	3%	?	2.1µM*
N#Cc1ccsc1NC(=O)COC(=O)C1=NNC(=O)CC1	8%	1%	78%	.	17%	66%
COc1cccc(CN(C)C(=O)c2ccc(OCC(=O)Nc3cccc(C(F)(F)F)c3)c(OC)c2)c1	?	-1%	?	.	-20%	?
Cc1ccc(CNC(=O)C2CCC(=O)N(Cc3ccccc3F)C2)s1 (configuration not stated)	-19%	1%	0%	4%	21%	-20%
COc1ccccc1NC(=S)N(Cc1ccco1)Cc1cc2cc(C)ccc2[nH]c1=O	?	-14%	12µM*	3%	14%	?
CN1C(=O)c2ccccc2NC(=O)C1Cc1ccccc1 (configuration not stated)	7%	0%	7%	2%	2%	12µM*
CCCC(=O)NC(c1ccc(OC)c(OC)c1)c1c(O)ccc2ccccc12 (configuration not stated)	.	-3%	?	10%	-9%	?
